Reference: the supplement of paper PMC12350171
Counter-ions that a name gives are not always drawn.

Test system: P. vulgatus WT
Experiment: growth AUC normalised to DMSO control (median) (fraction of control); higher = less growth inhibition, active = hit call of the paper
Details: 20 µM;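 active = normalised median growth AUC below 0.1 of DMSO control; inactive = AUC 0.1 or higher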
How it was run: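 Anaerobic growth was tracked hourly at OD578 for 24 h in 96-well plates of mGAM seeded at OD578 0.01 with each approved-drug library compound at 20 μM and 1% DMSO. Strains had first been passaged twice overnight without oxygen. Three biological replicates were run. The reported median is the area under the curve, calculated by the trapezoidal rule on curves truncated at entry into stationary phase and normalised to vehicle wells on the same plate.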
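Also: active when median AUC fell below 0.1.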

Compound | growth AUC normalised to DMSO control
c1ccc2c(c1)Nc1ccccc1S2 [Phenothiazine] | 1.01 (inactive)
O=[N+]([O-])O[C@@H]1CO[C@H]2[C@@H]1OC[C@@H]2O [Isosorbide mononitrate] | 0.958 (inactive)
CC[C@@]1([C@@H]2O[C@@H]([C@H]3O[C@@](O)(CO)[C@H](C)C[C@@H]3C)C[C@@H]2C)CC[C@H]([C@]2(C)CC[C@]3(C[C@H](O)[C@@H](C)[C@@H]([C@@H](C)[C@@H](OC)[C@H](C)C(=O)O)O3)O2)O1 [Monensin sodium salt] | 0.305 (inactive)
C[C@]12C=CC(=O)C=C1CC[C@@H]1[C@@H]2CC[C@@]2(C)[C@H]1CC[C@]2(C)O [Methandrostenolone] | 0.998 (inactive)
C=C[C@H]1CN2CC[C@H]1C[C@H]2[C@H](OC(=O)OCC)c1ccnc2ccc(OC)cc12 [Quinine ethyl carbonate] | 1 (inactive)
COc1ccc2c(c1)[C@]13CCCC[C@@H]1[C@H](C2)N(C)CC3 [Dextromethorphan hydrobromide monohydrate] | 1 (inactive)
Oc1ccc(Cl)cc1Cc1cc(Cl)ccc1O [Dichlorophen] | 0.442 (inactive)
CC(C)=CC1C(C(=O)OCc2cccc(Oc3ccccc3)c2)C1(C)C (centres undefined) [Phenothrin] | 1.01 (inactive)
CC(C)C[C@H](CN)CC(=O)O [Pregabalin] | 0.976 (inactive)
CC(C)(C)NCC(O)c1ccccc1Cl (centres undefined) [Tulobuterol Hydrochloride] | 1 (inactive)
CCN(CC)CCOC(=O)C(O)(c1ccccc1)c1ccccc1 [Benactyzine hydrochloride] | 0.997 (inactive)
C[C@]12CC[C@@H]3c4ccc(OC(=O)N(CCCl)CCCl)cc4CC[C@H]3[C@@H]1CC[C@@H]2O [Estramustine] | 0.984 (inactive)
O=C(O[C@H]1C[N+]2(CCCOc3ccccc3)CCC1CC2)C(O)(c1cccs1)c1cccs1 [Aclidinium bromide] | 1 (inactive)
COc1ccc(Cc2nccc3cc(OC)c(OC)cc23)cc1OC [Papaverine hydrochloride] | 1.01 (inactive)
Nc1ccncc1 [Dalfampridine] | 1.03 (inactive)
CN[C@@H]1C[C@@H](c2ccc(Cl)c(Cl)c2)c2ccccc21 [Indatraline hydrochloride] | 1.08 (inactive)
NC(=O)CN1CC(O)CC1=O (centres undefined) [Oxiracetam] | 1.03 (inactive)
CN1C(=O)COc2c(C(=O)NC3CN4CCC3CC4)cc(Cl)cc21 (centres undefined) [Azasetron hydrochloride] | 1.04 (inactive)
C[C@]12CC[C@H](O)CC1=CC[C@@H]1[C@@H]2CC[C@]2(C)C(=O)CC[C@@H]12 [Prasterone] | 0.994 (inactive)
CC(C)C[C@H]1C(=O)N2CCC[C@H]2[C@]2(O)O[C@](NC(=O)[C@@H]3C=C4c5cccc6[nH]c(Br)c(c56)C[C@H]4N(C)C3)(C(C)C)C(=O)N12 [Bromocryptine mesylate] | 1.03 (inactive)

Compound | growth AUC normalised to DMSO control
C=CCN1CC[C@]23c4c5ccc(O)c4O[C@H]2C(=O)CC[C@@]3(O)[C@H]1C5 [Naloxone hydrochloride] | 0.997 (inactive)
C=CC[C@]1(O)CC[C@H]2[C@@H]3CCC4=CCCC[C@@H]4[C@H]3CC[C@@]21C [Allylestrenol] | 0.925 (inactive)
C=C1C[C@@H]2[C@H](CC[C@]3(C)C(=O)CC[C@@H]23)[C@@]2(C)C=CC(=O)C=C12 [Exemestane] | 0.969 (inactive)
C[C@]12C/C(=C/O)C(=O)C[C@@H]1CC[C@@H]1[C@@H]2CC[C@@]2(C)[C@H]1CC[C@]2(C)O [Oxymetholone] | 1 (inactive)
CCC(=O)O[C@H]1CC[C@H]2[C@@H]3CCC4=CC(=O)CC[C@]4(C)[C@H]3CC[C@]12C [Testosterone propionate] | 1.01 (inactive)
CC(N)C(O)c1ccccc1 (centres undefined) [Phenylpropanolamine hydrochloride] | 1.02 (inactive)
Cc1cccc(C)c1NC(=O)CN1CCCC1=O [Nefiracetam] | 1.01 (inactive)
C[C@]12COC(=O)C[C@@H]1CC[C@@H]1[C@@H]2CC[C@@]2(C)[C@H]1CC[C@]2(C)O [Oxandrolone] | 1.05 (inactive)
CCC1(C2=NCCN2)Cc2ccccc2O1 (centres undefined) [Efaroxan hydrochloride] | 1.03 (inactive)
CCC(COC(=O)c1cc(OC)c(OC)c(OC)c1)(c1ccccc1)N(C)C (centres undefined) [Trimebutine] | 1.01 (inactive)
COC[C@@H](NC(C)=O)C(=O)NCc1ccccc1 [Lacosamide] | 1 (inactive)
CCCCCC[C@H]1C(=O)O[C@H](C)[C@H](NC(=O)c2cccc(NC=O)c2O)C(=O)O[C@@H](C)[C@@H]1OC(=O)CC(C)C [Antimycin A] | 1.05 (inactive)
C[C@]12CCC(=O)C=C1CC[C@@H]1[C@@H]2C(=O)C[C@]2(C)C(=O)CC[C@@H]12 [Adrenosterone] | 1.02 (inactive)
N#Cc1nn(-c2c(Cl)cc(C(F)(F)F)cc2Cl)c(N)c1[S+]([O-])C(F)(F)F (centres undefined) [Fipronil] | 0.906 (inactive)
NC(=O)OCCCc1ccccc1 [Phenprobamate] | 1.02 (inactive)
CC[C@@H](C(=O)[C@@H](C)[C@@H](O)[C@H](C)[C@@H]1O[C@@H]([C@@H](CC)C(=O)O)CC[C@@H]1C)[C@H]1O[C@]2(C=C[C@@H](O)[C@]3(CC[C@@](C)([C@H]4CC[C@](O)(CC)[C@H](C)O4)O3)O2)[C@H](C)C[C@@H]1C [Salinomycin sodium] | 0.00987 (active)
CCN(C)C(=O)Oc1cccc([C@H](C)N(C)C)c1 [Rivastigmine] | 1.03 (inactive)
Nc1nc(N)nc(NC2CC2)n1 [Cyromazine] | 1.01 (inactive)
C#C[C@]1(O)C=C[C@H]2[C@@H]3CCC4=CC(=O)CC[C@@H]4[C@H]3CC[C@@]21CC [Gestodene] | 0.978 (inactive)
